What all share (experiment): universal protein binding microarray (PBM); transcription factors of Arabidopsis thaliana; high values mean tight binding
What all share (settings): protein: recombinant; tags: GST; chain copies: 2; dsDNA, one strand shown

The target of one experiment is T1, GST-ANAC092(1-176) (Arabidopsis thaliana, UniProt Q9FKA0 1-176).
T1 sequence: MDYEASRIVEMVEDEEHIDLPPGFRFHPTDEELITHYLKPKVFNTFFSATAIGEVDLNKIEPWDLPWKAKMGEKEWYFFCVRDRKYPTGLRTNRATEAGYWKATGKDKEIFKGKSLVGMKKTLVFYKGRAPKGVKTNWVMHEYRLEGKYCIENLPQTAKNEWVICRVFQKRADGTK
Put shortly:
(§1)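 GST-tagged NAC-domain, full-length or DNA-binding-domain proteins were induced in cells, with zinc acetate added for zinc-finger proteins. They were purified on glutathione–Sepharose 4B and quantified by A280 or anti-GST western blot. Each was applied at 200 to 500 nM final, in duplicate, to custom all-10-mer Agilent 4 × 180K arrays made double-stranded by primer extension, with gapped and ungapped 8-mers scored. Binding is the normalised enrichment score (E-score).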

A further experiment has as its target GST-NTL6(1-168) (Arabidopsis thaliana, UniProt Q9SCK6 1-168). Put shortly:
as §1

A further experiment deals with T2, GST-ANAC019 NAC domain (Arabidopsis thaliana, UniProt Q9C932 14-162).
T2 sequence: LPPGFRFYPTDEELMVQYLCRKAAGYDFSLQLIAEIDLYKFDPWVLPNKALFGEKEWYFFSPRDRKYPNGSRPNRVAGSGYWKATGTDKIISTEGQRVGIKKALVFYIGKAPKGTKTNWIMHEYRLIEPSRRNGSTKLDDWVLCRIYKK
In outline: as §1

In the next experiment the target is T3, GST-ANAC055(1-171) (Arabidopsis thaliana, UniProt Q9LDY8 1-171).
T3 sequence: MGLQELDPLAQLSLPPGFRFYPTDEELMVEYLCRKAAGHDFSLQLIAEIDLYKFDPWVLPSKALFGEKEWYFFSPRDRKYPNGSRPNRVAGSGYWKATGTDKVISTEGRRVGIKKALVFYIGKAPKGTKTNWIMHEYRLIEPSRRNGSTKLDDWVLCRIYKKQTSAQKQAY
In outline:
as §1

Another experiment deals with T4, GST-ATAF1 NAC domain (Arabidopsis thaliana, UniProt Q39013 7-158).
T4 sequence: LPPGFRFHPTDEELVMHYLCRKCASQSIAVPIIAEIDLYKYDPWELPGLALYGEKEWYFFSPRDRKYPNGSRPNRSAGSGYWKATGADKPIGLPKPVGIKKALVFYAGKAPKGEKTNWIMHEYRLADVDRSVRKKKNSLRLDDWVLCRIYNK
Put shortly:
as §1

Experiment [1] deals with T5, GST-ANAC092(1-285) full length (Arabidopsis thaliana, UniProt Q9FKA0 1-285).
T5 sequence: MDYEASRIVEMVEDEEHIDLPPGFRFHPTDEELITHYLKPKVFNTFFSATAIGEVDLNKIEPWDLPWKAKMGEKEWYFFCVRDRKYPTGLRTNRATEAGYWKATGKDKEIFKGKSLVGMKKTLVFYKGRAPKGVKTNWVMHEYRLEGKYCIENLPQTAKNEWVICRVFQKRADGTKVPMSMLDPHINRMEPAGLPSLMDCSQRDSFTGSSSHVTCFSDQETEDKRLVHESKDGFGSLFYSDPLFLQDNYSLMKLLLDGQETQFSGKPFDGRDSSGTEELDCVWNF
In outline: as §1

The next experiment has as its target T6, GST-NAP(1-166) (Arabidopsis thaliana, UniProt O49255 1-166).
T6 sequence: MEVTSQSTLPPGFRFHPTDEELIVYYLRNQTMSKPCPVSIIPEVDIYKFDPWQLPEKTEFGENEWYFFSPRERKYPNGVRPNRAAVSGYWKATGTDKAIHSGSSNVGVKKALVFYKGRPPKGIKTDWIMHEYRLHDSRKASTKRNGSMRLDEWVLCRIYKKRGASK
In outline:
as §1

Another experiment has as its target T7, GST-NST2(1-184) (Arabidopsis thaliana, UniProt Q9M274 1-184).
T7 sequence: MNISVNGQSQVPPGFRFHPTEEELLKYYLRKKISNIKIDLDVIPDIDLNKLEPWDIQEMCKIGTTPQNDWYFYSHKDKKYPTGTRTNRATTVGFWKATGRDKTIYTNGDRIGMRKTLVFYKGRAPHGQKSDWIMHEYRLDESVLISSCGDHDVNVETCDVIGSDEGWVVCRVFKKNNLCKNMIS
Put shortly: as §1

The next experiment addresses T8, GST-NTL8 NAC domain (Arabidopsis thaliana, UniProt Q9XIN7 14-156).
T8 sequence: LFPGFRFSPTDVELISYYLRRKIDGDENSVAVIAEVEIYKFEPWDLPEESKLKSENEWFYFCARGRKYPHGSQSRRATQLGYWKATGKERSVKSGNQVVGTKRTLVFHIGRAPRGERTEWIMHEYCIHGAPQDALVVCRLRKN
Put shortly:
as §1

The next experiment has as its target T9, GST-SND1(1-203) (Arabidopsis thaliana, UniProt Q9LPI7 1-203).
T9 sequence: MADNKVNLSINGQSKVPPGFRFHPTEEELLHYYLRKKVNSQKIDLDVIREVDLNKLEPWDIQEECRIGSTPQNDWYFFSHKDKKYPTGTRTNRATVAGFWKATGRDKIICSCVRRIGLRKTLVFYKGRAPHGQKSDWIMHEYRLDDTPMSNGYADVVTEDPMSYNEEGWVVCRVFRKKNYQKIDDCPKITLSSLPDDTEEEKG
Put shortly:
as §1

Another experiment concerns the target T10, GST-VND3 NAC domain (Arabidopsis thaliana, UniProt Q9FH59 12-162).
T10 sequence: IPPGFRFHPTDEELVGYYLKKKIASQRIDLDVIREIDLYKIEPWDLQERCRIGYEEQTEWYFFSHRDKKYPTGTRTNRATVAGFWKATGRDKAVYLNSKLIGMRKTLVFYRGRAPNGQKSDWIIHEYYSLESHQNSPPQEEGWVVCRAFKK
Put shortly: as §1

Another experiment addresses T11, GST-VND7 NAC domain (Arabidopsis thaliana, UniProt Q9C8W9 9-158).
T11 sequence: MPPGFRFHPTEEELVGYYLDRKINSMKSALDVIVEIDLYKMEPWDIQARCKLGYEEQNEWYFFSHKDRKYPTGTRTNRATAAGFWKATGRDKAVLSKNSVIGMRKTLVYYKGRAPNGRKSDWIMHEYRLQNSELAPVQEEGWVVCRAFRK
Put shortly:
as §1

Sequence of GST-NTL6(1-168) (Q9SCK6 1-168): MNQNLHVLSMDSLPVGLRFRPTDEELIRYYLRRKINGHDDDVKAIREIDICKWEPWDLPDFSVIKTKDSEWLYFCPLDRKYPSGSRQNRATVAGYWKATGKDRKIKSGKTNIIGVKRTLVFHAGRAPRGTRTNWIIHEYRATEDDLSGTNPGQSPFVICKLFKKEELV

For the sequence CTTACGCA, the binding signal with GST-ANAC092(1-176) stood at 0.359 E-score; with GST-NTL6(1-168), 0.0871 E-score; with GST-ANAC019 NAC domain, 0.265 E-score; with GST-ANAC055(1-171), 0.199 E-score; with GST-ATAF1 NAC domain it was 0.187 E-score; in experiment [1] it was 0.389 E-score. Moreover, the binding signal in the experiment with GST-NAP(1-166) came to 0.243 E-score; with GST-NST2(1-184) it was 0.278 E-score; with GST-NTL8 NAC domain it was 0.111 E-score; with GST-SND1(1-203), 0.429 E-score; with GST-VND3 NAC domain it was 0.255 E-score; with GST-VND7 NAC domain, 0.295 E-score.
AGTAAGTA: the binding signal was 0.145 E-score in the experiment with GST-ANAC092(1-176); 0.415 E-score with GST-NTL6(1-168); 0.133 E-score with GST-ANAC019 NAC domain; 0.199 E-score with GST-ANAC055(1-171); 0.14 E-score with GST-ATAF1 NAC domain; 0.184 E-score in experiment [1]. Further, the binding signal worked out at 0.218 E-score with GST-NST2(1-184), 0.137 E-score with GST-SND1(1-203), 0.275 E-score in the experiment with GST-VND3 NAC domain and 0.083 E-score in the experiment with GST-VND7 NAC domain.
In the case of TTAAGTAA, the binding signal in the experiment with GST-ANAC092(1-176) is 0.236 E-score; with GST-NTL6(1-168), 0.48 E-score; with GST-ANAC019 NAC domain, 0.198 E-score; in the experiment with GST-ANAC055(1-171), 0.0996 E-score; in the experiment with GST-ATAF1 NAC domain it was 0.168 E-score; in experiment [1], 0.3 E-score. Also, the binding signal in the experiment with GST-NST2(1-184) is 0.258 E-score; with GST-NTL8 NAC domain it was 0.34 E-score; with GST-SND1(1-203), 0.403 E-score; with GST-VND3 NAC domain, 0.17 E-score; with GST-VND7 NAC domain it was 0.135 E-score.
On to GTAAGAAA, for which the binding signal with GST-ANAC092(1-176) is 0.296 E-score; with GST-NTL6(1-168), 0.422 E-score; in the experiment with GST-ANAC019 NAC domain, 0.224 E-score; in the experiment with GST-ANAC055(1-171), 0.206 E-score; with GST-ATAF1 NAC domain, 0.311 E-score; in experiment [1], 0.332 E-score. The binding signal in the experiment with GST-NAP(1-166) stood at 0.101 E-score; with GST-NST2(1-184) it was 0.289 E-score; with GST-NTL8 NAC domain it was 0.214 E-score; with GST-SND1(1-203), 0.303 E-score; with GST-VND3 NAC domain, 0.16 E-score; with GST-VND7 NAC domain, 0.19 E-score.
Take GTTAAGTA: the binding signal with GST-ANAC092(1-176) amounted to 0.119 E-score; in the experiment with GST-NTL6(1-168), 0.45 E-score; with GST-ANAC019 NAC domain, 0.171 E-score; with GST-ANAC055(1-171), 0.0947 E-score; in the experiment with GST-ATAF1 NAC domain, 0.218 E-score; in [1] it was 0.123 E-score. The binding signal with GST-NST2(1-184) is 0.148 E-score; with GST-NTL8 NAC domain, 0.228 E-score; in the experiment with GST-SND1(1-203) it was 0.202 E-score; in the experiment with GST-VND3 NAC domain, 0.245 E-score; in the experiment with GST-VND7 NAC domain, 0.0716 E-score.
For the sequence GCAAGTAA, the binding signal with GST-ANAC092(1-176) amounted to 0.339 E-score; with GST-NTL6(1-168) it was 0.409 E-score; in the experiment with GST-ANAC019 NAC domain, 0.211 E-score; in the experiment with GST-ANAC055(1-171), 0.198 E-score; in the experiment with GST-ATAF1 NAC domain, 0.151 E-score; in [1], 0.415 E-score. The binding signal in the experiment with GST-NAP(1-166) came to 0.056 E-score; in the experiment with GST-NST2(1-184), 0.223 E-score; with GST-NTL8 NAC domain, 0.264 E-score; with GST-SND1(1-203) it was 0.352 E-score; with GST-VND3 NAC domain it was 0.231 E-score; with GST-VND7 NAC domain it was 0.232 E-score.
Regarding CACGTTTC, the binding signal came out at 0.424 E-score with GST-ANAC092(1-176); 0.107 E-score in the experiment with GST-NTL6(1-168); 0.381 E-score with GST-ANAC019 NAC domain; 0.375 E-score with GST-ANAC055(1-171); 0.383 E-score in the experiment with GST-ATAF1 NAC domain; 0.432 E-score in [1]. Moreover, the binding signal with GST-NAP(1-166) worked out at 0.332 E-score; with GST-NST2(1-184), 0.286 E-score; with GST-NTL8 NAC domain, 0.217 E-score; with GST-SND1(1-203), 0.299 E-score; in the experiment with GST-VND3 NAC domain it was 0.262 E-score; with GST-VND7 NAC domain, 0.298 E-score.

Source of the values: paper PMC4081100, “A DNA-binding-site landscape and regulatory network analysis for NAC transcription factors in Arabidopsis thaliana”.
